The supplement of paper PMC4723716

Tested on: Plasmodium falciparum NF54 gametocytes
Assay: viability index relative to DMSO control (fraction); higher = less gametocyte killing
Settings: 12.5 µM, incubation time: 72 h
Summary of the method: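 P. falciparum NF54 gametocytes at stages I–V were treated with compound at 12.5 µM for 72 hr at 37°C under low oxygen in serum-containing medium (0.50% gametocytemia, 1.25% hematocrit), then stained with MitoTracker Red CMXRos and imaged in serum-free medium containing 500 nM dye. The viability index is the gametocyte particle count divided by the plate mean of solvent-only wells.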

[1] = gametocyte stage: Stage I viability index
[2] = gametocyte stage: Stage II viability index
[3] = gametocyte stage: Stage III viability index
[4] = gametocyte stage: Stage IV viability index
[5] = gametocyte stage: Stage V viability index

Structure (SMILES)	viability index [1]	viability index [2]	viability index [3]	viability index [4]	viability index [5]
CCOc1ccc2nc(C)cc(Nc3ccc(N(C)C)cc3)c2c1	0.157	0.571	0.868	0.943	0.857
Cc1cc(NC(=O)c2ccc(-c3ccccc3)cc2)no1	0.759	0.877	0.901	0.836	0.681
O=C(Nc1ccccc1O)c1ccc(Oc2cccc(C(=O)Nc3ccccc3O)c2)cc1	0.00331	0.161	0.434	0.456	0.462
CN(C)c1ccc(N=Cc2ccc(N3CCOCC3)cc2)cc1	0.955	0.834	0.927	1.01	0.896
N=c1n(CCN2CCCCC2)c2ccccc2n1CC(O)c1cccc(Br)c1 (stereo not given)	0.0133	0.056	0.133	0.267	0.341
COc1ccc(C=C2SC(Nc3ccc(F)cc3)=NC2=O)c(OC)c1	0.76	0.669	0.676	0.646	0.558
CCN(CC)CCNc1ccnc2cc(Cl)ccc12	0.0376	0.295	0.789	0.726	0.626
Cc1ccc2c(C)nc(Nc3nc(C)cc(-c4ccccc4)n3)nc2c1	0.169	0.3	0.318	0.231	0.0519
C[n+]1c2ccccc2nc2ccc(NCCO)cc21	0.0398	0.302	0.595	0.824	1.03
CC(C)CNC(=O)c1c(N)n(CCc2ccccc2F)c2nc3ccccc3nc12	0.0398	0.139	0.662	0.687	0.769
Nc1nc(Nc2cccc(F)c2)nc2ccccc12	0.0673	0.534	0.725	0.82	0.844
COc1ccc(-c2nc(NC(=O)CS(=O)(=O)c3ccc(F)cc3)sc2C)cc1	0.307	0.564	1.11	0.888	0.978
COc1ccc(C(=O)Nc2ccc3nc(N4CCCCC4)cc(C)c3c2)cc1OC	0.275	0.58	0.95	0.9	0.989
Cc1cc(Nc2ccc(C)c(Cl)c2)n2nc(C(F)(F)F)nc2n1	0.881	1.23	0.983	1.08	0.945
CCN(CC)c1cc(C)c2cc(NC(=O)c3cccc(OC)c3)ccc2n1	0.154	0.563	0.864	0.967	1.01
COc1ccc2sc(N(Cc3cccnc3)C(=O)c3ccc(C#N)cc3)nc2c1	1.05	0.773	0.995	0.934	1.16
COc1ccc(C2C(C(=O)Nc3cccc(OC)c3)c3ccccc3C(=O)N2C2CCCCC2)cc1 (stereo not given)	0.0691	0.0974	0.488	0.551	0.519
CCc1ccc(Nc2cc(C)c3ccc(O)cc3n2)cc1	0.238	0.256	0.706	0.827	0.945
CN(C)c1ccc(C(O)(c2ccc(N(C)C)cc2)c2ccc(N(C)C)cc2)cc1	0.157	0.0203	0.0948	0.0608	0.11
CCOc1ccccc1CN1CCc2nc3cc(C(C)(C)C)nn3c(O)c2C1	0.89	0.7	0.583	0.737	0.597
CCOC(=O)c1c(NC(=O)c2ccccc2)sc2c(O)c(CN(CC)CC)ccc12	0.0641	0.129	0.32	0.517	0.407
CCCCCCc1cc2cc(-c3csc(C=Cc4ccccc4)n3)c(=O)oc2cc1O	0.309	0.313	0.621	0.797	0.636
CSC1=NC(=Nc2c(C)cccc2C)C2(CCC(C(C)(C)C)CC2)N1c1ccc(Cl)cc1 (stereo not given)	0.646	0.816	0.928	0.994	0.835
Oc1c(CN2CCN(c3ccccc3F)CC2)cc(Br)c2cccnc12	0.0376	0.0566	0.0353	0.0253	0.026
COc1cccc(O)c1CN1CCC2(CCCN(Cc3ccc(F)cc3)C2)C1 (stereo not given)	0.0144	0.0986	0.446	0.602	0.615
COc1ccc(C=C2SC(=N)N(c3ccccc3OC)C2=O)cc1	0.642	0.916	0.942	0.769	0.923
Cc1cc(C)c2nc(N3CCC(C(=O)NCCCN4CCC(N5CCCCC5)CC4)CC3)sc2c1	0.0166	0.204	0.455	0.477	0.352
CC(C)(C)C(=O)Nc1ccc(C(=O)Nc2cccc(-c3nc4ccccc4[nH]3)c2)cc1	0.111	0.592	0.694	0.833	0.604
Cc1cccc(N2C(=O)C3C(C2=O)C2(c4ccccc4)C(=O)C3(c3ccccc3)C(c3ccc4c(c3)OCO4)=C2c2ccc3c(c2)OCO3)c1 (stereo not given)	1.16	0.896	1.08	0.886	1.03
CC1CC2=C(CC1CNCCCN(C)C)C(C)(C)CCC2 (stereo not given)	0.383	0.362	0.48	0.468	0.312
